Assay outcomes from PubChem.
Shown are actives, neighbours in structure and some others; about 9.2% of the full set was active somewhere.
FLuc modulator = inhibits or activates purified firefly luciferase, miR-21 counter-screen; P08659; purified FLuc, Km substrates, luminescence inhibition; Potency, µM (highest dose often 57.5 µM), for inactives: at the highest dose activity change, negative = inhibition, usual class: inhibitors; hit rate 6.9% among 360,000; AID 588342;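 also: plate controls were vehicle for no effect and reference inhibitor for full effect; nearly all actives have a fitted effect of over 55% in size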
Target sequence (P08659 whole entry, looked up): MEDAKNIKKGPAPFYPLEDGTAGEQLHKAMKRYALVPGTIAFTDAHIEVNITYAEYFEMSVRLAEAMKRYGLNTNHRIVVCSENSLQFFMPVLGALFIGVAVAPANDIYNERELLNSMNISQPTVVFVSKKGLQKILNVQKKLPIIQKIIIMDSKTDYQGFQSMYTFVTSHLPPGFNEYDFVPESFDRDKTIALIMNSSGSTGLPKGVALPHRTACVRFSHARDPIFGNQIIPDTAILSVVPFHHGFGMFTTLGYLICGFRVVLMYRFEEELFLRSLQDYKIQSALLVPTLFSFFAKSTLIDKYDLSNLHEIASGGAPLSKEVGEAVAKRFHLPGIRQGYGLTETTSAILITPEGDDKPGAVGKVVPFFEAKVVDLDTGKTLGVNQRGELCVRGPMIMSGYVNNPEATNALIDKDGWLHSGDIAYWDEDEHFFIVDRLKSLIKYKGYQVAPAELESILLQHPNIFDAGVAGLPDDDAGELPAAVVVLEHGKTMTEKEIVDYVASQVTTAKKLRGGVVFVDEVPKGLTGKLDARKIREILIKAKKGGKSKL
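Biochemical qHTS of compounds, final roughly 60 µM downward over six points, against 10 nM purified firefly luciferase using Km concentrations of substrates (10 uM D-luciferin, 10 uM ATP) in Tris acetate pH 7.5 buffer; luminescence output.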
Rab9 prom act = activates the Rab9 promoter; Huh7 Rab9 promoter-luciferase reporter, luminescence, 24 h; Potency, µM (top dose mostly 9.22 µM), inactives show top-dose activation, negative = inhibition, hits mostly activators; hit rate 2.8% among 320,000; also: % of control where 0% means no effect; nearly all actives have a fitted effect of over 60% in size
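Luminescence from Amplite-detected luciferase (10 minutes, ambient) reports Rab9 promoter activation. Before that, stable Rab9-luciferase Huh7 cells (1500/well, reduced-serum OP-MEM I plus 10% FBS) were exposed to compound for 24 hours at 37C.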
NPC1 prom act = activators of NPC1 promoter; Huh7 NPC1 promoter luciferase reporter, 24 h; Potency, µM (top dose mostly 9.22 µM), for the others: top-dose activation, usual class: activators; hit rate 2.4% among 320,000; AID 485313; also: % of control where 0% means no effect; nearly all actives have a fitted effect of over 60% in size
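Quantitative HTS used a cell-based reporter: Huh7 cells stably bearing the NPC1 promoter upstream of luciferase were treated with compounds for 24 h, and promoter activation was read as luminescence.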
ELG1 genotox = genotoxicity induction in ELG1-luciferase HEK293T cells; HEK293T ELG1-luciferase reporter, luminescence, 16 h; Potency, µM (top dose mostly 46 µM), without a hit: at the highest dose activity change, positive = activation, hits mostly activators; hit rate 1.3% among 330,000; AID 504466; also: % of control where 0% means no effect; nearly all actives have a fitted effect of over 60% in size
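Genotoxicity was scored as increased ELG1-luciferase reporter signal, measured by ONE-Glo luminescence (30 min, room temperature). Compound or vehicle exposure of the HEK293T reporter cells lasted 16 hr at 37°C.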
ELG1 repair inh = blocks ELG1-dependent DNA repair in HEK293T cells. HEK293T ELG1-luciferase reporter, luminescence, 16 h; DNA damage induced by 5-fluorouridine. Potency, µM (titrated, usually from 46.1 µM), without a hit: at the top dose activity change, negative = inhibition, usual class: inhibitors. hit rate 2.3% among 330,000; also: % is scaled to controls: 0 for no effect and ±100 for the full control effect; nearly all actives have a fitted effect of over 55% in size
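Step one: seed 2,000 cells per well. Step two: pin-transfer compound or DMSO alongside 5-fluorouridine. Step three: incubate 16 hr, 37 °C, 5% CO2. Step four: add ONE-Glo, wait 30 min, read luminescence.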
SMN2 splice enh = increases expression of the SMN2 splice variant | Potency, µM (titrated, usually from 46.1 µM), inactives show at the highest dose activity change, positive = activation, usual class: activators | HEK293 SMN2-luciferase splicing reporter, luminescence, 30-36 h | AID 1458 | hit rate 2.8% among 210,000; also: % of control where 0% means no effect; nearly all actives have a fitted effect of over 55% in size
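HEK293 cells carry an SMN2 minigene-luciferase reporter in which exon 7 inclusion puts luciferase in frame. Cells were seeded at 2000 cells/well, attached for 10-12 hours, then exposed to compounds for 30-36 hours at 37C before ONE-Glo luminescence.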
The depositor's hits bear a star; ? = inconclusive; nt = no result given; [ ] = dose if it differs, or a comment. Calls follow the shape of the dose curve; as a rule, active = well fitted curve in the direction sought with a large enough effect; inconclusive = small, poorly fitted or top-dose-only effect, or another doubt; inactive = no such curve, though single readings can be large; an effect the other way counts as inactive or inconclusive. Potency is read from the fitted curve at half-maximal effect.

SMILES | FLuc modulator | Rab9 prom act | NPC1 prom act | ELG1 genotox | ELG1 repair inh | SMN2 splice enh
Cc1ccccc1C(=O)Nc1cccc(-c2cn3ccccc3n2)c1 | 6.7µM* | 1% | 0% | -18% | ? | -4%
COc1cc(/C=C(\C#N)C(=O)NCCc2ccccc2)cc(OC)c1O | -15% | -7% | -4% | 0% | 8% | nt
COc1ccccc1C(=O)Nc1ccc(Br)c2cccnc12 | 12µM* | 10% | 14% | -7% | 7% | nt
COc1ccc(C(=O)Nc2ccc3nc(N4CCN(C)CC4)cc(C)c3c2)c(OC)c1 | 17µM* | 0% | 0% | 7% | 2% | nt
CCN(C(=O)CN1C(=O)NC2(CCc3ccccc32)C1=O)C1CCS(=O)(=O)C1 (stereo unspecified) | -3% | -4% | 0% | -2% | ? | nt
CCCCc1nc2c(c3c1C[C@H](C)OC3)CN(S(=O)(=O)c1ccc(C)cc1)CC2 | nt | nt | nt | nt | nt | -10%[9.22 µM]
c1ccc2c(c1)oc1c(Nc3ccc4c(c3)OCCO4)ncnc12 | 2.4µM* | 1.6µM* | ? | 13% | ? | 2.8µM*
COc1ccc(S(=O)(=O)N2CCOCC2)cc1NC(=O)CN(C)Cc1c(F)cccc1Cl | -4% | -2% | 1% | -12% | 21µM* | -29%
O=C(Nc1ccc2c(c1)CCC2)c1ccccc1Br | 4.8µM* | 1.6µM* | 1.6µM* | 2.3µM* | ? | nt
COc1ccc(C(=O)COC(=O)c2cccnc2SC)cc1 | 3.8µM* | -9% | 4% | 0% | 3% | 3%
COc1cccc(-c2nn(-c3ccc(C)cc3)cc2C(=O)NCC(c2cccs2)N2CCOCC2)c1 (stereo unspecified) | ? | -1% | -4% | -35% | ? | nt
Cc1ccc(C(=O)NC2CCc3ccccc3C2=O)cc1 (stereo unspecified) | 12µM* | 2.2µM* | 2.5µM* | 5% | ? | 13µM*
Cn1c(N/N=C/c2cc3ccccc3nc2Cl)nc2ccccc21 | 0.027µM* | 0.45µM* | 1µM* | ? | ? | 2.2µM*
COc1cccc(OCc2nc3ccccc3n2Cc2ccccc2C)c1 | ? | nt | nt | nt | nt | -27%
COC(=O)c1c(C(=O)OC)c2ccccn2c1C(=O)c1ccc([N+](=O)[O-])cc1 | 1% | -9% | 0% | -6% | ? | nt
CCc1ncc(/C=C2\C(=O)Nc3ccccc32)[nH]1 | 13µM* | ? | ? | 6% | ? | nt
CCn1c(=O)n(-c2ccc(F)c(Cl)c2)c(=O)c2c3c(sc21)CN(C(C)=O)CC3 | 3% | nt | nt | nt | nt | -6%
CCOc1ccc(NC(=O)c2cnsn2)cc1 | 6µM* | 0.56µM* | 1.4µM* | 1.5µM* | ? | ?
Cc1ccccc1Oc1ccc(Oc2ccccc2C)nn1 | ? | ? | 4µM* | ? | ? | ?
O=[N+]([O-])c1ccc(Cl)cc1Cl | nt | nt | nt | nt | nt | 4%
Cc1cc(C)c(C#N)c(SCC(O)COc2ccc(Br)cc2)n1 (stereo unspecified) | -15% | -2% | -3% | -16% | ? | nt
Cc1nnc2ccc(-c3ccc(NS(=O)(=O)c4ccccc4[N+](=O)[O-])cc3)nn12 | 4% | -9% | -8% | ? | ? | nt
CCOc1ccc(N(CC)C(=O)c2cc3c(s2)-c2ccc(Cl)cc2SC3)cc1 | 4% | nt | nt | nt | nt | ?
O=C(Nc1nc2ccccc2s1)c1ccc(OCC2CCCO2)cc1 (stereo unspecified) | 0.76µM* | 0.4µM* | 3.2µM* | ? | ? | nt
O=C(NP(=O)(N1CCOCC1)N1CCOCC1)C1=C(N2CCOCC2)/C(=C\c2ccccc2)CC1 | -20% | -2% | 0% | 4% | 8% | 5%
SMILES | FLuc modulator | Rab9 prom act | NPC1 prom act | ELG1 genotox | ELG1 repair inh | SMN2 splice enh
O=C1c2ccccc2C(=O)C1c1nccc2ccccc12 | 0.15µM* | 1.3µM* | 3.2µM* | 0.082µM* | ? | 0.63µM*
COc1ccc(C)c2sc(NC(=O)C3=COCCO3)nc12 | 5.4µM* | 15% | 14% | 16µM* | ? | ?
O=S1(=O)CCN(c2ccccc2CC(c2c[nH]c3ccccc23)c2c[nH]c3ccccc23)CC1 | nt | nt | nt | nt | nt | -1%[9.22 µM]
O=C(COC(=O)c1ccccc1)NC12CC3CC(CC(C3)C1)C2 | 6.7µM* | 0% | -2% | -1% | 24% | nt
Cc1ccc(-n2c(=O)c3sc4ccccc4c3n(C)c2=O)cc1F | -1% | nt | nt | nt | nt | -6%
Cc1ccc(-n2c(C)cc(/C=N/NC(=O)CC3(C)OCCO3)c2C)cc1 | 24µM* | -1% | -1% | 1% | ? | -50%
COc1ccc2c(=O)c(OC)c(-c3ccccc3)oc2c1 | nt | nt | nt | nt | nt | -20%
COc1ccc2c(c1)c(=O)c(S(=O)(=O)c1ccc(C)c(C)c1)cn2CC(=O)Nc1ccccc1 | 0% | nt | nt | nt | nt | -2%
CC(=O)NS(=O)(=O)c1ccc(NC(=O)CC23CC4CC(CC(Br)(C4)C2)C3)cc1 | 0% | 2% | 2% | 2% | 4% | nt
CCOc1ccc(-n2c(SCC(=O)c3ccccc3)nc3c([nH]c4ccccc43)c2=O)cc1 | 1% | nt | nt | nt | nt | nt
COc1cc(C(=O)OCC(=O)Nc2c(F)c(F)c(F)c(F)c2F)cc(OC)c1OC | 0% | 15% | 0% | 3% | 26µM* | -8%
COc1cc(NC(=O)COC(=O)Cc2ccc(-c3ccccc3)cc2)cc(OC)c1 | ? | -1% | -7% | -1% | -7% | 11%
CCOC(=O)CNC(=O)Cn1cnc2c(nnn2-c2cccc(OC)c2)c1=O | 2% | -1% | 2% | 0% | 2% | nt
CCN(C(=O)COC(=O)CCCOc1ccccc1)c1c(N)n(Cc2ccccc2)c(=O)[nH]c1=O | -2% | -3% | -5% | 1% | -1% | nt
